Screening results from PubChem BioAssay.
Compounds with a hit are over-represented: about 18% of the library has one in this group of screens.
IL1B secr inh = blocks inflammasome-driven IL-1 beta release; activity change, % at 57.5 µM; THP-1 LPS/ATP IL-1B secretion, AlphaLISA, 16 h; hits give low values; 360,000 tested, 4.7% active; in the data active = activity change below about -50%; inconclusive = mostly about -30% to -49%
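Secreted IL-1B measured by AlphaLISA bead assay after 16 h compound exposure of THP-1 cells; compounds (final up to 57.5 uM) added 1 h before LPS (250 ng/mL) and ATP (1.25 mM) stimulation; lower signal means less secretion.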
TDP1 block = TDP1 (human) enzyme inhibition. Q9NUW8. recombinant TDP1, AlphaScreen DNA substrate cleavage. Potency, µM (doses to about 130 µM), most hits filed as inhibitors. 350,000 tested, 0.28% active; also: nearly all actives have a fitted effect of over 40% in size
Target sequence (Q9NUW8 whole entry, looked up): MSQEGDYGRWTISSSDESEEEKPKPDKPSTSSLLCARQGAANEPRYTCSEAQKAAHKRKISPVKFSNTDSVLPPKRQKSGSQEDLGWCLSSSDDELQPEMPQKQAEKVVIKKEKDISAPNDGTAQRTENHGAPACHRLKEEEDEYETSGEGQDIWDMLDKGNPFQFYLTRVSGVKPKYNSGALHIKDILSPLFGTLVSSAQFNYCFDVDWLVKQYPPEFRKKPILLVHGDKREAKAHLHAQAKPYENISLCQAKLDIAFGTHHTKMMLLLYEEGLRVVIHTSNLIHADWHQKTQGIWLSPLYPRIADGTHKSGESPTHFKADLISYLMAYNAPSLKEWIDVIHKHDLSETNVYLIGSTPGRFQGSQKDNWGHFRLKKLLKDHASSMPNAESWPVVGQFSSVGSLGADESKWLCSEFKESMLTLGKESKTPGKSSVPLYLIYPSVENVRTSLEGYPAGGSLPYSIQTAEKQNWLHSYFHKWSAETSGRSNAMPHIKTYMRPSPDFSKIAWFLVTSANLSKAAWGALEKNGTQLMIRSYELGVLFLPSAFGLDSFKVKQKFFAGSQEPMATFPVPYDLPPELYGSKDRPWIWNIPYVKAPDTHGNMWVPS
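Here, a 5' biotin and 3' phosphotyrosine-FITC DNA oligonucleotide reports Tdp1 activity: intact substrate bridges AlphaScreen beads, while cleavage leaves a 3' phosphate and drops signal. All incubations at room temperature.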
TGFb SMAD3 inh = TGF-b pathway inhibition. HepG2 CAGA-GFP TGF-b/SMAD3 reporter, GFP fluorescence, 18 h; TGF-beta stimulated, 500 pg/mL final. Potency, µM (titrated, usually from 46.1 µM), actives largely listed as inhibitors. 410,000 tested, 1.2% active. AID 588855; also: nearly all actives have a fitted effect of over 65% in size
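Inhibition of TGF-beta-driven CAGA-GFP reporter expression in HEPG2 cells is measured by cellular GFP fluorescence after 18 h stimulation with 500 pg/mL recombinant TGF-beta in 1% FBS medium at 37 degrees C.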
TDP1 cell noCPT = qHTS for Inhibitors of human tyrosyl-DNA phosphodiesterase 1 (TDP1): qHTS in cells in absence of CPT | DT40 Tdp1-/- hTDP1 cells, no CPT, ATP luminescence, 48 h | Potency, µM (doses to about 46.2 µM), actives largely listed as inhibitors | 420,000 tested, 15% active; also: nearly all actives have a fitted effect of over 55% in size
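Readout: luminescence from CellTiter-Glo after 30 min in the dark at RT. Cells: DT40 Tdp1-/- with stable hTDP1, 400/well. Exposure: compounds alone, ≥48 hr, 37 °C.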
DT40 TDP1 CPT = DT40-hTDP1 cell growth loss with CPT. chicken DT40 Tdp1-/-;hTDP1 cells + 20 nM CPT, ATP luminescence, 48 h. Potency, µM (top dose mostly 46.2 µM), hits mostly inhibitors. 420,000 tested, 12% active. AID 686979; also: nearly all actives have a fitted effect of over 55% in size
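Cell growth measured by CellTiter-Glo luminescence after a minimum 48 h, 37 C compound exposure with 20 nM CPT in Tdp1-knockout DT40 cells stably expressing hTDP1, seeded 400/well; qHTS titration format.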
HepG2 viability = counter-screen for TGF-b inhibitors: cytotoxicity in HepG2 cells; HepG2 CAGA-GFP viability, ATP luminescence, 18 h; Potency, µM (highest dose often 46.1 µM), usual class: cytotoxic; 410,000 tested, 0.76% active; AID 588856
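HepG2 CAGA-GFP cells (1000/well, DMEM with 1% FBS) received compound, then TGF-beta at 500 pg/mL final, and were incubated 18 hours at 37 degrees C. Viability was read by CellTiter-Glo luminescence. Media-only wells were set as complete cell-killing and DMSO as no toxicity.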
Numbers stand for hits; i = inactive; ? = inconclusive; nt = not tested or not shown; ! = not active in a repeat; [ ] = dose if it differs, or a comment. Unless noted, calls follow the shape of the dose curve; as a rule, active = well fitted curve in the direction sought with a large enough effect; inconclusive = small, poorly fitted or top-dose-only effect, or another doubt; inactive = no such curve, though single readings can be large; an effect the other way counts as inactive or inconclusive.

SMILES	IL1B secr inh	TDP1 block	TGFb SMAD3 inh	TDP1 cell noCPT	DT40 TDP1 CPT	HepG2 viability
COc1ccc(NC(=O)CSc2nc(-c3cc(OC)c(OC)c(OC)c3)[nH]c2-c2ccc(F)cc2)cc1	nt	i[12.3 µM]	i	23.1µM	?	i
O=C(Nc1ccccc1F)c1cc(-c2ccco2)nc2ccccc12	i	nt	i	?	?	i
COc1cc(SC#N)ccc1N=Cc1c(C)[nH]n(-c2ccc(C)c(C)c2)c1=O	-97.8	i	?	2.59µM	3.26µM	8.91µM
C=CCN1C(=O)[C@@H]2Cc3c([nH]c4ccccc34)C(c3ccc(O)cc3)N2C1=S (stereo partly drawn)	i	nt	i	16µM	?	i
COc1ccccc1NC(=O)N1CCc2c([nH]c3ccccc23)C1C(F)(F)F (stereo not drawn)	-60	i	i	i	i	i
C=CCNCCCCOc1cccc(Br)c1	-65	i	i	i	i	i
Cc1ccc(CNC(=O)Cn2c(=O)n(-c3ccccc3)c(=O)c3sccc32)cc1	i	i	i	i	i	i
O=C(Nc1cccc([N+](=O)[O-])c1)c1cccc(C(=O)Nc2cccc([N+](=O)[O-])c2)c1	i	i	i	7.3µM	?	i
O=C(Nc1nc(-c2ccc(F)cc2)cs1)C1CCCO1 (stereo not drawn)	-56	i	i	?	?	i
COc1cccc(-c2cc(C(=O)NCc3cccs3)no2)c1	i	nt	i	i	i	i
NC(=O)c1ccccc1OCC(=O)c1ccc(Cl)cc1	-57	i	i	?	i	i
COc1ccccc1NC(=O)N(C)C[C@@H]1OCc2ccccc2-c2c(n(C)c3ccccc23)C(=O)N([C@H](C)CO)C[C@@H]1C	i	nt	i	23.1µM	20.6µM	i
COc1ccc(C(=O)N(Cc2ccco2)Cc2ccccc2F)cc1Cl	nt	i	i	16µM	21µM	i
COc1ccc(/C=N/NC(=O)c2ccn[nH]2)cc1COc1ccc([N+](=O)[O-])c(C)c1	?	i	i	?	?	i
C/C(=N\Nc1ncc(Br)cn1)c1cccc([N+](=O)[O-])c1	-73	nt	i	i	i	i
Cc1ccc2oc(-c3ccc(NC(=O)c4oc5ccc(Cl)cc5c4C)cc3)nc2c1	nt	i[2.28 µM]	i	i	i	i
Cc1ccc(NC(=O)c2ccc([N+](=O)[O-])o2)c(C)c1	-68	i	13µM	?	23µM	i
Cc1c(NS(=O)(=O)c2cccc(C(=O)Nc3cccc(F)c3)c2)c(=O)n(-c2ccccc2)n1C	i	nt	i	?	?	i
CCN1C(=O)[C@@H]2Cc3c([nH]c4ccccc34)C(c3cc(OC)c(OC)c(OC)c3)N2C1=S (stereo partly drawn)	i	nt	i	?	?	i
N#CC1C=Cc2c(ccc3ccccc23)N1C(=O)c1ccccc1 (stereo not drawn)	-66.2	nt	?	0.92µM	0.581µM	i
CS(=O)(=O)N1CCC2(CCN(Cc3ccncc3)CC2)CC1	nt	nt	nt	i	i	nt
Cc1cc(C)nc(Nc2cccc(C(F)(F)F)c2)n1	i	i	?	i	i	i
Cc1ccc2[nH]c(=O)c3cc(C(=O)NCC4CCCO4)sc3c2c1 (stereo not drawn)	-81	i	i	?	i	i
CC1(C(=O)NS(=O)(=O)c2cccc(Cl)c2)CCN1C(=O)C1(c2ccc(Cl)cc2)CC1 (stereo not drawn)	i	nt	i	i	?	i
COc1ccccc1C(=O)N1CCCCC1CCN1CCOCC1 (stereo not drawn)	nt	i	?	i	i	i
SMILES	IL1B secr inh	TDP1 block	TGFb SMAD3 inh	TDP1 cell noCPT	DT40 TDP1 CPT	HepG2 viability
COc1ccc(-c2nnc(SCC(=O)Nc3cccc(F)c3)s2)cc1	nt	i	i	i	i	i
Cc1cc(C)c2cc(CN(CCO)C(=O)NC3CCCCC3)c(=O)[nH]c2c1	-52	i	i	i	i	i
CC(C)(C)c1ccc(C(=O)Nc2ccc(C(=O)N3CCCC3)cc2)cc1	i	i	i	23µM	21µM	i
C[N+]1(CC(=O)c2cccc([N+](=O)[O-])c2)CCOCC1	nt	nt	i	i	i	i
Cc1ncsc1CCC(=O)N1CCCC(c2nc(-c3ccncc3)ncc2-c2ccccc2)C1 (stereo not drawn)	nt	nt	nt	21µM	i[9.04 µM]	nt
CC(=O)c1ccc(S(=O)(=O)NC2CC(=O)N(c3ccc(Cl)cc3)C2)cc1 (stereo not drawn)	i	nt	i	13µM	?	i
CCc1nnc(NC(=O)c2ccc(S(=O)(=O)N3CCCC(C)C3)cc2)o1 (stereo not drawn)	i	i	i	?	?	i
CC(/C=C/c1ccccc1F)=N\NC(=O)c1ccccc1	?	i	i	?	?	i
O=C(CSc1nc2c([nH]c3ccccc32)c(=O)n1-c1ccc(Cl)cc1)N1CCCCCC1	nt	i	i	20.6µM	?	i
CC(=C\C(=O)O)/C(=C/c1ccco1)C(=O)O	i	?	i	i	i	i
CC(C)Cn1c(N)c(C(=O)COC(=O)c2ccc3ccccc3n2)c(=O)n(C)c1=O	i	i	i	16µM	16µM	i
O=[N+]([O-])c1ccccc1/C=C/c1ccc2ccccc2n1	-79	nt	i	?	i	i
CCOc1ccc(C(=O)COC(=O)Cn2cnc3c2c(=O)n(C)c(=O)n3C)cc1	i	i	i	i	i	i
CCN1CCCC1CNC(=O)c1cnn(-c2nccc(-c3cc4ccccc4o3)n2)c1C1CC1 (stereo not drawn)	nt	nt	nt	4.11µM	?	nt
C/C(=N\Nc1cc(N2CCOCC2)ncn1)c1cccc([N+](=O)[O-])c1	i	i	i	16µM	?	i
CCOc1ccc(NC(=O)CCn2nc(C)c(S(=O)(=O)N3CCCCC3)c2C)cc1	i	i	i	?	?	i
NNC(=S)NC1CC2CC1C1C=CCC21 (stereo not drawn)	i	i	?	?	9.2µM	i
CC1C(=O)Nc2ccc(S(=O)(=O)NCCc3ccc(Cl)cc3)cc2NC1=O (stereo not drawn)	i	nt	i	?	?	i
O=C(CNc1ccc2ccccc2c1)N/N=C/c1ccc([N+](=O)[O-])o1	i	i	8.91µM	20.6µM	14.6µM	7.94µM
